# Screening results deposited in PubChem by National Center for Advancing Translational Sciences (NCATS).
# TDP1 cell noCPT – qHTS for Inhibitors of human tyrosyl-DNA phosphodiesterase 1 (TDP1): qHTS in cells in absence of CPT; DT40 Tdp1-/- hTDP1 cells, no CPT, ATP luminescence, 48 h; Potency, µM (top dose mostly 46.2 µM), inactives show at the top dose activity change, negative = growth inhibition, hits mostly inhibitors; actives 15% (n = 420,000); further: potency means the concentration at half of the fitted maximal effect; nearly all actives have a fitted effect of over 55% in size
#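 DT40 Tdp1-/-;hTDP1 cells, no CPT (DMSO vehicle only), 400 cells/well; compounds pin-transferred; ≥48 hr, 37 °C; CellTiter-Glo 30 min RT dark, luminescence read.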
# DT40 TDP1 CPT – growth inhibition of DT40 Tdp1-/-;hTDP1 cells with camptothecin (screen for TDP1 inhibitors) | chicken DT40 Tdp1-/-;hTDP1 cells + 20 nM CPT, ATP luminescence, 48 h | Potency, µM (doses to about 46.2 µM), inactives show top-dose activity change, negative = growth inhibition, hits mostly inhibitors | actives 12% (n = 420,000); further: potency means the concentration at half of the fitted maximal effect; nearly all actives have a fitted effect of over 55% in size
#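 Chicken DT40 Tdp1-/- cells complemented with human TDP1, 400 cells/well, exposed to compounds plus 20 nM camptothecin for at least 48 h at 37 C; viability read as ATP content by CellTiter-Glo luminescence.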
# HT1080NT lethal – kills 2HG-producing HT-1080-NT fibrosarcoma cells | HT-1080-NT fibrosarcoma viability, CellTiter-Glo ATP luminescence, 48 h | Potency, µM (top dose mostly 46.1 µM), without a hit: at the top dose activity, negative = less viability, hits mostly cytotoxic | actives 1.6% (n = 360,000);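 further: NT is the 2HG producing partner of a matched IDH1 knockdown line; potency means the concentration at half of the fitted maximal effect; 0% = DMSO-treated cells and -100% = media-only wells without cells; nearly all actives have a fitted effect of over 55% in size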
#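 Toxicity toward the 2HG-producing NT line was scored as %Activity, normalised to DMSO and no-cell wells, from CellTiter-Glo luminescence after 48 hours' treatment.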
# ALOX12 inh – inhibitors of human 12S-lipoxygenase ALOX12; P18054; purified 12hLO, xylenol orange hydroperoxide absorbance; Potency, µM (doses to about 108 µM), without a hit: at the highest dose activity change, negative = inhibition, hits mostly inhibitors; actives 1.1% (n = 580,000); AID 1671190; further: potency means the concentration at half of the fitted maximal effect
# Target sequence (P18054 whole entry, looked up): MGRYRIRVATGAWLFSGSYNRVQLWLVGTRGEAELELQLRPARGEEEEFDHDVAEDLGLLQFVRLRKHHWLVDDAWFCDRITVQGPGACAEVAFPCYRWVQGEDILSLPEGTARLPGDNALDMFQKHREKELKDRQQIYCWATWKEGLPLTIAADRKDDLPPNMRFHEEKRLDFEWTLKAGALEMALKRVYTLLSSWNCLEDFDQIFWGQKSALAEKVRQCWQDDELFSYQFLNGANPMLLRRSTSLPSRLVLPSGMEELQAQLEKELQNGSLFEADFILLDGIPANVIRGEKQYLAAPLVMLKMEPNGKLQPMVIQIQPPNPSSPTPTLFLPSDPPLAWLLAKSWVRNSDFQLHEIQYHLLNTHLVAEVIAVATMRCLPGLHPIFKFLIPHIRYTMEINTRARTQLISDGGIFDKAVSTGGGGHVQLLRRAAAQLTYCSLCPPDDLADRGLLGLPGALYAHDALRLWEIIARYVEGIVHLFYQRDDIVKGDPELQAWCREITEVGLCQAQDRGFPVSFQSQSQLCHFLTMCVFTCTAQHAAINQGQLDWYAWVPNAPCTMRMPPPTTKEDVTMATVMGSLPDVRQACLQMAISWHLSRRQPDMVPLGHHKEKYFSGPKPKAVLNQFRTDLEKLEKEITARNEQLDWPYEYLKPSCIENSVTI
#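 Purified human 12hLO (150 nM final) in 25 mM Hepes, 0.01% Triton X-100, pH 7.0 was preincubated 15 min at room temperature with compound. Then 40 uM arachidonic acid was added, 30 min. Hydroperoxide was read by Fe-XO absorbance ratio 573/405 nm.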
# HT1080 IDH1KD tx – HT-1080 IDH1 knockdown cell toxicity (counter line); Potency, µM (titrated, usually from 46.1 µM), for inactives: at the highest dose activity, negative = toxicity, most hits filed as cytotoxic; actives 2% (n = 360,000); HT-1080 IDH1 knockdown viability, ATP luminescence, 48 h; AID 686971;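 further: potency means the concentration at half of the fitted maximal effect; 0% = DMSO wells and -100% = cell-free medium wells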
#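 Knockdown cells (IDH1KD HT-1080) received compounds 2 h after plating at 750 cells/well and were kept 48 h at 37 °C in 5% FBS RPMI. A CellTiter-Glo luminescence read gave % activity for curve fitting.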
# IL1B secr inh – inhibitors of inflammasome signaling (IL-1 beta secretion). THP-1 LPS/ATP IL-1B secretion, AlphaLISA, 16 h; hits give low values. activity change, % at 57.5 µM. actives 4.7% (n = 360,000). AID 743279; in the data active means activity change below about -50%; inconclusive means mostly about -30% to -49%
#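 Secreted IL-1B measured by AlphaLISA bead assay after 16 h compound exposure of THP-1 cells; compounds (final up to 57.5 uM) added 1 h before LPS (250 ng/mL) and ATP (1.25 mM) stimulation; lower signal means less secretion.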
# * hit, by the source's call; ? = inconclusive; . = not tested or not shown; [ ] = remark or other dose. Shown is part of a subset that was picked to be rich in hits. Unless noted, the call rests on the fitted dose curve; in most records, active means well fitted curve in the direction sought with a large enough effect; inconclusive means small, poorly fitted or top-dose-only effect, or another doubt; inactive means no such curve, though single readings can be large; an effect the other way counts as inactive or inconclusive. Unless noted, on the % scale 0 is the no-effect control and ±100 the full control effect.
SMILES,TDP1 cell noCPT,DT40 TDP1 CPT,HT1080NT lethal,ALOX12 inh,HT1080 IDH1KD tx,IL1B secr inh
Cc1cccc(C)c1-n1nnnc1C(c1ccccc1)N1CCC2(CC1)C(=O)NCN2c1ccccc1 (stereo not drawn),20.6µM*,23.1µM*,?,-20.8%,?,?
CCCNc1oc(-c2cccc3ccccc23)nc1C#N,-26.7%,-23.3%,-4.6%,?,-16.3%,-14.6
CCOC(=O)c1ccccc1C(=O)OCC,-0.1%,3.8%,.,2.8%,.,20.7
CC1CCN(CC(=O)c2cccc(C(F)(F)F)c2)CC1,4.3%,-11.9%,4.3%,?,3.1%,-6.5
O=C(C[C@@H]1NCCC[C@@H]1O)Cn1cnc2ccccc2c1=O,.,.,.,6.5%,.,.
CCCn1cc(S(=O)(=O)c2ccc(OC)cc2)c(=O)c2cc(F)c(N3CCCCCC3)cc21,23.1µM*,?,.,-10.5%,.,.
COc1ccc(C=C(C#N)c2ccc(OC)cc2)cc1,?,?,-0.6%,-12.3%,-11.4%,-57.5*
Cc1cc(OC(=O)CCNC(=O)OC(C)(C)C)c2c3c(c(=O)oc2c1)CCC3,20.6µM*,?,-12.2%,16.2%,-14.2%,-9.6
C[n+]1c(-c2ccccc2)c2cc(N)ccc2c2ccc(N)cc21,0.164µM*,0.517µM*,6.51µM*,?,1.3µM*,0.0
Cc1cccc2sc(NC(=O)c3cccn(Cc4ccccc4)c3=O)nc12,13µM*,?,.,?,.,.
COc1ccc(-c2ccc3c(c2)CN(c2cccc(Cl)c2)Cc2cnnn2-3)cc1,?,?,10.5%,17.8µM*,-16.1%,-2.8
COc1ccc(C(c2nnnn2C(C)(C)C)N2CCC3(CC2)C(=O)NCN3c2ccccc2)cc1 (stereo not drawn),?,?,15.4%,?,0.0%,6.7
CN1C(=O)CN=C(c2ccc[nH]2)c2cc(Cl)ccc21 (tested in a mixture with another compound),1.3µM*,1.64µM*,-13.5%,9.7%,-15.6%,-1.0
Cc1ccccc1-n1c(CF)nc2ccc(N)cc2c1=O,-23.4%,-28.0%,.,.,.,.
FC(F)(F)CN1C2CCC1CN(c1cncnc1)C2,.,.,.,1.0%[12.5 µM],.,.
COC(=O)C1=C(c2cccc(C#N)c2)C[C@@H]2CC[C@H]1N2C(=O)N1CCc2cc(OC)c(OC)cc2C1,?,?,9.3%,?,0.9%,4.4
O=C(c1ccccc1)N1C[C@@H](c2ccc3c(c2)OCO3)[C@@H]2[C@H]1C1CCN2CC1,.,.,.,8.8%,.,.
CCOc1ccc(NC(=O)c2c(C)nn(Cc3ccccc3)c2Cl)cc1,-4.5%,0.3%,-11.2%,-2.3%,-10.9%,10.0
N#Cc1ccccc1NC(=O)c1cccn(Cc2ccccc2)c1=O,14.6µM*,18.4µM*,.,-21.6%,.,.
COCC(=O)NC[C@H]1C[C@@H]2CCN1C[C@@H]2CN1CCCCC1,.,.,.,25.4%[176 µM],.,.
COc1cc2c(c(OC)c1OC)-c1ccc(O)c(=O)cc1[C@@H](NC(C)=O)CC2,6.51µM*,5.17µM*,6.51µM*,-11.2%,5.17µM*,99.3
CCCCCCOc1ccc(CN2CCN(C)CC2)cc1,17.8µM*,17.8µM*,?,-22.1%,?,?
COc1cc(O)c2c(c1)/C=C/C[C@H](O)[C@H](O)C(=O)CCC[C@H](C)OC2=O,?,?,6.7%,1.3%,3.5%,-81.3*
CCOc1ccc(NC(=O)CN(c2ccc(Cl)cc2C)S(=O)(=O)c2ccccc2)cc1,10.3µM*,8.2µM*,.,-1.2%,.,.
COC(=O)Cc1ccccc1,.,.,.,-2.4%[176 µM],.,.
SMILES,TDP1 cell noCPT,DT40 TDP1 CPT,HT1080NT lethal,ALOX12 inh,HT1080 IDH1KD tx,IL1B secr inh
Nc1ccccc1C(=O)OCC(=O)N1CCc2ccccc21,-9.4%,-2.7%,14.2%,-22.4%,18.1%,-0.9
COCc1nnc2n1CCC(NC(=O)c1nn(C)c3ccccc13)CC2 (stereo not drawn),.,.,.,45.4%,.,.
COC(=O)C1=C(c2cccc(OC)c2OC)C[C@@H]2CC[C@H]1N2C(=O)N1CCCCC1,.,?,12.1%,-10.0%,2.0%,35.8
OCC1CN(C2CCC2)CC12CCN(Cc1cccnc1)CC2 (stereo not drawn),.,.,.,132.9%,.,.
O=C1C[C@@H]2CCN(C3COC3)C[C@@H]2CCN1,.,.,.,0.1%[12.5 µM],.,.
COc1cc2cc(c1Cl)N(C)C(=O)CC(OC(=O)C(C)N(C)C(C)=O)C1(C)OC1C(C)C1CC(O)(NC(=O)O1)C(OC)C=CC=C(C)C2 (stereo not drawn),0.13µM*,0.0461µM*,0.0041µM*,0.4%,?,32.2
O=[N+]([O-])c1ccc(NCc2ccccc2)c2ncccc12,.,.,.,-14.9%,.,.
c1cncc(C2=NOC3(CCCN(CC4CCCCC4)C3)C2)c1 (stereo not drawn),.,.,.,3.4%[6.33 µM],.,.
CCCCn1c(C)c(C(=O)OCC)c2cc(OC(C)=O)ccc21,.,.,.,25.7%,.,.
Cc1cc(OCC(=O)OC(C)(C)C)c2c3c(c(=O)oc2c1)CCC3,-25.3%,-23.5%,-0.5%,0.0%,-3.0%,32.2
Cc1cccc(Cn2c(=O)n(CC3CCC(C(=O)N4CCC(C)CC4)CC3)c(=O)c3sccc32)c1 (stereo not drawn),16.4µM*,20.6µM*,.,-16.7%,.,.
CN1CCc2nc3sc(C#N)c(N)c3c(-c3cccs3)c2C1,20.6µM*,?,-1.5%,?,-5.8%,-8.2
Clc1cccc(N2Cc3cc(N4CCOCC4)ccc3-n3nncc3C2)c1,?,18.4µM*,-28.5%,-25.4%,?,0.0
O=C1NCCOCCCN[C@H]2CCCC[C@@H]12,.,.,.,10.1%,.,.
N#CSCC(=O)N1c2ccccc2CCc2ccccc21,7.31µM*,5.8µM*,?,-5.2%,23.1µM*,-51.2*
O=P(Oc1ccccc1)(Oc1ccccc1)C(Nc1ccccc1)c1ccccc1 (stereo not drawn),16.4µM*,?,-26.7%,8.6%,-10.0%,0.0
COc1cc2c(cc1OC1CCCC1)NC(=O)C21CCN(c2ncc(C(C)C)cn2)CC1,.,.,.,-3.7%[176 µM],.,.
COc1ccccc1C(=O)N1[C@H]2CC[C@@H]1c1cnc(-c3ccc(F)cc3)nc1C2,.,.,.,8.8%,.,.
Cc1ccc2c(c1)C1CN(C)CCC1N2C(=O)Nc1ccc(Cl)cc1 (stereo not drawn),25.9µM*,?,?,-2.6%,?,-72.0*
CCOc1ccc(S(=O)(=O)N(CC(=O)NCc2ccccc2OC)c2ccccc2)cc1,16.4µM*,14.6µM*,.,-17.0%,.,.
COC(=O)C1=C(c2ccc(F)cc2OCc2ccccc2)C[C@@H]2CC[C@H]1N2C(=O)NC1CCN(Cc2ccccc2)CC1,23.1µM*,8.2µM*,-23.4%,-3.8%,-23.5%,?
COc1cc(C)c(-c2nc(CN3C[C@@H]4C[C@@H](C3)c3cccc(=O)n3C4)c(C)o2)cc1C,?,?,-20.3%,?,-12.8%,-114.7*
